Bioassay records deposited in PubChem by National Center for Advancing Translational Sciences (NCATS).
Shiga toxin inh – A qHTS for Small Molecule Inhibitors of Shiga Toxin. Vero cells, Shiga toxin protein synthesis inhibition reporter. inhibition, % at 38.7 µM. 9.2% of 290,000 active. AID 2315, 2010; in the data active means inhibition mostly above about 28%, no sharp cut-off; inactive means mostly below about 43%
CHX counter – Cycloheximide Counterscreen for Small Molecule Inhibitors of Shiga Toxin. cell reporter, cycloheximide protein synthesis inhibition counterscreen. max response, %. 12% of 300,000 active; in the data active means max response mostly above about 13%, no sharp cut-off; inactive means mostly below about 14%; further: read at 38.3 µM for the half of the compounds with a filed dose
Pf growth 96h – Primary qHTS for delayed death inhibitors of the malarial parasite plastid, 96 hour incubation | P. falciparum luciferase reporter growth, 96 h | 6.9% of 320,000 active | Potency, µM (series often up to 28.7 µM), most hits filed as inhibitors | AID 504834, 2011
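Luminescence readout: decreased luciferase signal marks inhibited growth of reporter-expressing P. falciparum in infected red cells (2% hematocrit, 0.05% parasitemia final), exposed to compound two generations (96 h, 37 C, 5% CO2).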
SARS PLpro yeast – qHTS of Yeast-based Assay for SARS-CoV PLP | S. cerevisiae expressing SARS-CoV PLpro, growth rescue | 0.19% of 330,000 active | Potency, µM (titrated, usually from 32.9 µM), actives largely listed as activators; calls by dose curve; further: nearly all actives have a fitted effect of over 55% in size
AMA1-RON2 inh – qHTS for Inhibitors of AMA1-RON; Towards Development of Antimalarial Drug Lead: Primary Screen; 0.2% of 360,000 active; Plasmodium falciparum AMA1 (3D7) - RON2 peptide interaction; AlphaScreen AMA1-biotinylated RON2 peptide binding; Potency, µM (doses to about 58.2 µM), hits mostly inhibitors; further: nearly all actives have a fitted effect of over 45% in size
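AMA1 (3D7) with his tag at 25 nM final met compounds first, then biotinylated RON2 peptide at 25 nM; detection used donor plus acceptor beads, 10 µg/mL apiece, read by AlphaScreen after 30 min at room temperature.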
Pf growth 48h – Primary qHTS for delayed death inhibitors of the malarial parasite plastid, 48 hour incubation | Potency, µM (highest dose often 28.7 µM), most hits filed as inhibitors | P. falciparum luciferase growth in erythrocytes, 48 h | AID 504832, 2011 | 5.9% of 310,000 active
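Compounds are pin-transferred into medium, infected erythrocytes (2% hematocrit, 0.1% parasitemia final) are added, and plates sit one parasite generation at 37 C in 5% CO2. Detection reagent is then added and luminescence measured.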
Hits are given with their value; n = inactive; u = inconclusive; x = no result given; [ ] = dose if it differs, or a comment. Rows were chosen to be rich in hits. Some 19% of all compounds tested hit in one or more screens of this group. Unless noted, the call rests on the fitted dose curve; in most records, active means well fitted curve in the direction sought with a large enough effect; inconclusive means small, poorly fitted or top-dose-only effect, or another doubt; inactive means no such curve, though single readings can be large; an effect the other way counts as inactive or inconclusive.

SMILES	Shiga toxin inh	CHX counter	Pf growth 96h	SARS PLpro yeast	AMA1-RON2 inh	Pf growth 48h
COc1cc(CNCc2ccccn2)ccc1OCc1c(Cl)cccc1Cl	n	n	u	n	n	u
CC1CCCC(C)N1C(=O)c1ccccc1Nc1ccc(SC(F)F)cc1 (stereo not given)	n	n	13µM	n	n	u
CCOC(=O)c1ccc(Nc2ncnc3c2cnn3C)cc1	n	n	u	n	n	u
CCOC(=O)N1CCN(C(=O)CSc2nc3c(c(=O)n2-c2ccccc2OC)SCC3)CC1	n	n	1.31µM	n	n	u
COc1ccccc1-n1c(SCC(=O)Nc2nnc(C)s2)nc2c(c1=O)SCC2	n	n	11.7µM	n	n	n
CCOC(=O)Cn1cc(/C=C/[N+](=O)[O-])c2ccccc21	n	n	n	n	n	u
C=CCNC(=O)CN1CCN(Cc2ccc3c(c2)OCO3)CC1	n	n	n	n	n	n
O=C(Nc1ccc(N2CCOCC2)cc1N1CCOCC1)c1cccc([N+](=O)[O-])c1	n	n	n	n	n	n
CCOc1ccccc1/C=C(\C#N)C1=CCCC1	n	n	n	n	n	n
CCCNC(=O)COC(=O)/C=C/c1ccc2c(c1)OCO2	n	n	n	n	n	n
CC(C)(C)CC(C)(C)NC(=O)/C=C/C(=O)O	n	n	n	n	n	n
COc1cc(-c2coc3c(C(=O)NCc4ccc(C(F)(F)F)cc4)cccc23)ccc1O	x	x	x	x	n	x
CCO[C@H]1OC(C(=O)N2CCOCC2)=C[C@@H](c2ccc(Br)cc2)[C@@H]1CCCO	n	n	u	n	n	u
COc1ccc(CNC(=O)C(C)N2CCN(c3ccc(C(C)=O)cc3)CC2)cc1 (stereo not given)	n	17	n	n	n	n
CN(N=Nc1nc[nH]c1C(=O)NN)C1CCCCC1	x	x	x	x	n	x
CC1=C(C(=O)N2CCCCCC2)CC(CC(=O)NCCCCc2ccccc2)C(=O)N1Cc1ccccc1 (stereo not given)	x	x	x	x	n	x
CC(=O)NC(=S)Nc1ccccc1F	n	n	n	n	n	n
COc1cccc(CNC(=O)[C@@H]2CCCN2C(=O)[C@@H]2CCCN2C(=O)c2c(F)cccc2F)c1	x	x	x	x	n	x
O=C(c1nc2n(n1)C(c1ccc(Cl)cc1)C=C(c1ccccc1)N2)N1CCOCC1 (stereo not given)	n	n	n	n	n	4.15µM
COc1ccc(NC(=O)C[C@H]2C(=O)N(c3ccc(OC)cc3)C[C@@H]2CSC)cc1	x	x	x	x	n	x
Cc1cc(C)n(CC(=O)N/N=C/c2cc([N+](=O)[O-])ccc2O)n1	n	n	n	n	n[2.32 µM]	u
CCN(CC)C(=O)c1sc(N)c(C(=O)OC(C)C)c1C	n	n	n	n	n	u
Cn1c(=O)c2cc(NC(=S)NC3CCCCC3)ccc2n1-c1ccccc1	x	x	x	x	n	x
COc1cccc(NC(=O)c2ccc3c(c2)CCN3S(C)(=O)=O)c1	50	17	n	n	n	n
CCc1c(C(=O)N/N=C/c2cccs2)nnn1-c1nonc1N	45	23	n	n	n	n
SMILES	Shiga toxin inh	CHX counter	Pf growth 96h	SARS PLpro yeast	AMA1-RON2 inh	Pf growth 48h
CN(C(=O)CSc1nc(O)cc(=O)n1-c1ccccc1F)c1ccccc1	n	n	n	n	n	u
Cc1ccc(-c2csc3ncn(-n4c(C)ccc4C)c(=O)c23)o1	n	n	0.738µM	n	n	13.1µM
CCC(CC)C(=O)N(C)c1c(C)nc2c(OCCC3CCCCC3)cccn12	x	x	x	x	n	x
COc1ccc(-n2nc(C(=O)NCC(=O)Nc3cc(C)ccc3OC)c3ccccc3c2=O)c(OC)c1	n	n	u	n	n	12µM
Cc1ccc(CN2CCN(CC(=O)NCc3ccccc3)CC2)cc1	n	n	n	n	n	n
COc1cccc(-c2ccc3c(N)c(C(=O)NC4CC4)sc3n2)c1	104	37	n	n	n	n
CN1CCSc2ccc(C(=O)Nc3ccc(Cl)cc3)cc21	59	37	n	n	n	n
CC(=O)Nc1ccc(CN2CCCN(C)CC2)cc1	n	n	n	n	u	n
CN(C)S(=O)(=O)c1ccc(-c2csc(N/N=C/c3ccc(O)cc3)n2)cc1	n	14.0	0.0657µM	n	n	0.329µM
COc1ccc(Oc2coc3cc(OC(=O)/C=C/c4ccc(F)cc4)ccc3c2=O)cc1	n	n	4.1µM	n	n	u
COc1ccc(N(C)C(=S)Oc2ccc(C(=O)Nc3ccccc3)cc2)cc1	n	n	u	n	x	u
Cn1ncc2c(Nc3ccc4ccccc4c3)ncnc21	80.7	32.9	u	n	n	n
O=C(c1cc2c(=O)n3ccccc3nc2s1)N1CCN(Cc2ccccc2)CC1	n	n	n	n	n	n
O=C(CCc1nnc(C2CCCCC2)o1)N1CCN(c2ccccc2F)CC1	89	71	u	n	n	n
CN(c1ccccc1)S(=O)(=O)c1ccc(C(=O)Nc2nccs2)cc1	n	n	u	n	n	x
OC1CCN(Cc2nc(Cc3ccccc3Cl)no2)CC1	n	n	n	n	n	n
COc1ccc(CC(=O)Nc2nc(-c3ccncc3)cs2)cc1	n	n	13µM	n	n	u
O=C(CSc1nnc(-c2c[nH]c3ccccc23)o1)N(Cc1ccccc1)c1ccc(F)cc1	n	n	u	n	n	7.4µM
COc1cc(C(=O)OC2C[C@H]3CC[C@@H](C2)N3)ccc1O (stereo not given in full)	n	n	u	n	n	12µM
O=C1C=CC(=O)N1c1ccc(Nc2ccccc2)cc1	x	x	x	x	n	x
Cc1cc(Br)c(NC(=O)CN2CCCC2)c(Br)c1	64	16	n	n	n	n
Cc1ccc(C(=O)N2[C@@H]3CN(C)C(=O)[C@@]2(Cc2ccccc2)[C@H]2C(=O)N(Cc4ccccc4)C(=O)[C@@H]32)cc1	x	x	x	x	n	x
CC1CCc2c(sc3nc(SCC(=O)NCc4ccco4)nc(N)c23)C1 (stereo not given)	n	16.6	n[5.75 µM]	n	n	n
COc1cccc(C(=O)N2CCC2(C)C(=O)O)c1 (stereo not given)	x	x	x	x	n	x
O=C(NCc1cc(Cl)cc(Cl)c1)c1csc([C@@H]2C[C@H](O)[C@@H](CO)O2)n1	x	x	x	x	n	x
SMILES	Shiga toxin inh	CHX counter	Pf growth 96h	SARS PLpro yeast	AMA1-RON2 inh	Pf growth 48h
CCC(=O)Nc1ccc(C(=O)NNC(=O)COc2cc(C)ccc2C)cc1	n	n	n	n	n	n
COCC(C)NC(=O)COCc1cc(-c2ccc3c(c2)OCO3)on1 (stereo not given)	n	n	n	n	n	n
O=C(CCC(=O)c1ccc(Oc2ccccc2)cc1)Nc1cccc(Cl)c1	n	n	5.9µM	n	n	n
COc1ccc(N=Nc2c(N)n[nH]c2N)cc1	45	27	n	n	n	n
CC(C)[C@@]1(c2ccc(Cl)cc2)ON(c2ccccc2C(F)(F)F)C1=O	x	x	2.3µM	n	x	2.1µM
CCOc1cc(CNCCN2CCOCC2)ccc1OCc1ccccc1Cl	n	n	u	n	n	u
